This assay can be described thus: differential killing of epithelial or mesenchymal cells, primary screen, imaging, PC-3E GFP, TEM4-18 mCherry, co-culture (AID 1345086).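 As to all read-outs here: cells exposed to compound for 72 h before imaging.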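 As to red/green cell ratio (normalised): normalised mesenchymal count divided by normalised epithelial count so high means epithelial killing.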 As to conditions: imaging cell counts, at 1 µM; for red/green cell ratio (normalised): actives lie on both sides, counts scaled to control wells, 1 = unselective.
Setting [1] is: measured here: epithelial PC-3E GFP cell survival.
Where [2] appears, read: measured here: mesenchymal TEM4-18 mCherry cell survival.

The text below walks through data of PubChem BioAssay.

SMILES strings stand for the structures. Calls of active or inactive are those of the source.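 The calls were made as follows: active = compounds killing one labelled cell type while sparing the other, by normalised counts and ratio limits, not self-fluorescent; inactive = the rest.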

With `C=C(C)C#CC1=C[C@@H](O)[C@@H]2O[C@]2([C@H](O)C=C(C)C)[C@@H]1O`, the red/green cell ratio (normalised) was 0.95 (inactive). Also, the normalised cell number under setting [1] amounted to 0.96. Further, under setting [2], the normalised cell number was 0.91.
On the same counts, the results for `O=C1OCC[C@H]1Oc1ccc(Oc2cnc3ccc(Cl)cc3n2)cc1` are 1.01 (inactive), 1.08 and 1.09.
In the case of `COc1cc(O)c2c(=O)c(OC)c(-c3ccc(OC)c(OC)c3)oc2c1`, the red/green cell ratio (normalised) was 1.03 (inactive). Under setting [1], this molecule yielded a normalised cell number of 0.82. Besides, the normalised cell number under setting [2] came out at 0.85.
On the same counts, the results for `O=C(N[C@@H](Cc1ccc(O)cc1)C(=O)O)OCc1ccccc1` are 0.96 (inactive), 1.09 and 1.04.
`COC1=CC(=O)C[C@@H](C)[C@]12Cc1c(Cl)c(OC)cc(OC)c1C2=O`: the red/green cell ratio (normalised) was 0.76 (inactive). The same molecule yielded a normalised cell number under setting [1] of 1.33. The normalised cell number under setting [2] amounted to 1.01.
For the molecule `CC(CC(=O)N1C(=O)OC[C@H]1c1ccccc1)N1CCOC1=S` (stereo not given in full), the red/green cell ratio (normalised) was 0.87 (inactive). Under setting [1], this molecule yielded a normalised cell number of 1.09. The molecule also had a normalised cell number under setting [2] of 0.95.
On the same counts, the results for `CO[C@H]1OC(COCc2ccccc2)C(O)[C@@H]2OC(=O)N[C@H]12` (stereo not given in full) are 1.08 (inactive), 0.88 and 0.95.
As to `COC(=O)CCC(=O)NC(=O)Cc1ccccc1`, the red/green cell ratio (normalised) is 0.93 (inactive). The normalised cell number under setting [1] amounted to 1.16. The normalised cell number under setting [2] amounted to 1.08.
As to `NC(CSCSCC(N)C(=O)O)C(=O)O` (stereo not given), the red/green cell ratio (normalised) was 1.19 (inactive). In addition, the normalised cell number under setting [1] amounted to 0.91. This molecule yielded a normalised cell number under setting [2] of 1.08.
In the same order, the values of `O=C(O)c1ccc(-c2ccccc2)cc1` are 0.96 (inactive), 1.01 and 0.97.
`O=C(Nc1ccc(Cl)cc1)Nc1ccc(CO)cc1`: the red/green cell ratio (normalised) was 0.86 (inactive). The molecule also came in with a normalised cell number under setting [1] of 1.29. The molecule also returned a normalised cell number under setting [2] of 1.11.
In the same order, the values of `COc1cc([C@@H]2c3cc4c(cc3[C@H](O)C3COC(=O)[C@H]32)OCO4)cc(OC)c1OC` (stereo not given in full) are 1.4 (inactive), 0.16 and 0.22.
In the same order, the values of `C[C@@H]1CC[C@H]2[C@@H](C)C(O)O[C@@H]3O[C@]4(C)CC[C@@H]1[C@]32OO4` (stereo not given in full) are 0.74 (inactive), 1.16 and 0.85.
In the same order, the values of `O=C(/C=C/c1ccccc1)O[C@H]1C[C@@H](O)[C@]2(O)C=CO[C@@H](O[C@@H]3O[C@H](CO)[C@@H](O)[C@H](O)[C@H]3O)C12` (stereo not given in full) are 1.09 (inactive), 0.87 and 0.95.
Regarding `C[C@@H]1C[C@H](O)[C@@H](O)CO1`, the red/green cell ratio (normalised) is 0.94 (inactive). The normalised cell number under setting [1] is 1.12. Also, under setting [2], the normalised cell number is 1.05.
On the same counts, the results for `COc1cc(/C=C/C(=O)O)cc(OC)c1` are 1.01 (inactive), 0.91 and 0.93.
For the molecule `C/C=C/[C@@H]1OC2=C(C(=O)O[C@H]2C)[C@H](O)[C@H]1O`, the red/green cell ratio (normalised) is 0.96 (inactive). The same molecule displayed a normalised cell number under setting [1] of 0.76. The normalised cell number under setting [2] was 0.73.
In the same order, the values of `COc1c(N2CC[C@@H](CN)C2)c(F)cc2c(=O)c(C(=O)O)cn(CCc3ccccc3)c12` are 1.14 (inactive), 0.87 and 1.
On the same counts, the results for `CC/C=C\[C@H](O)[C@H](O)C1=C(C)C(=O)[C@]2(O1)C(=O)N[C@@](OC)(C(=O)c1ccccc1)[C@@H]2O` are 1.21 (inactive), 0.79 and 0.95.
In the same order, the values of `CC[C@@H]1OC(=O)c2c(OC)cc(=O)oc21` are 1.1 (inactive), 1.01 and 1.11.
With `COC(=O)C1O[C@H](O[Si](C)(C)C(C)(C)C)[C@@H](O)[C@@H](OC(=O)c2ccccc2)C1OC(=O)c1ccccc1` (stereo not given in full), the red/green cell ratio (normalised) is 0.98 (inactive). Moreover, the normalised cell number under setting [1] was 1.18. Under setting [2], the normalised cell number is 1.15.
In the same order, the values of `Cc1[nH]cc[n+]1CC1CCC2C(C1=O)c1ccccc1N2C` (stereo not given) are 0.73 (inactive), 1.19 and 0.87.
Consider `C[C@@H]1O[C@@H](O[C@H]2[C@@H](Oc3cc(O)c4c(c3)O[C@H](c3ccc(O)cc3)CC4=O)O[C@H](CO)[C@@H](O)[C@@H]2O)[C@H](O)[C@H](O)[C@H]1O`, for which the red/green cell ratio (normalised) is 1.11 (inactive). This molecule also yielded a normalised cell number under setting [1] of 0.94. This molecule returned a normalised cell number under setting [2] of 1.04.
In the same order, the values of `COc1cc(O)c2c(c1)C(=O)C1=C(C2=O)C(OC)OC1` (stereo not given) are 1.02 (inactive), 0.9 and 0.92.
On the same counts, the results for `CC[C@H](O)c1oc(=O)cc(OC)c1C` are 0.96 (inactive), 1.01 and 0.97.
On the same counts, the results for `C[C@H]1[C@H]2CCC3C4CC=C5C[C@@H](N(C)C)CC[C@]5(C)C4CC[C@@]32CN1C` (stereo not given in full) are 0.93 (inactive), 0.89 and 0.83.
For `CCC(/C=C/[C@@H](C)[C@H]1CCC2C3CC=C4C[C@@H](O)CC[C@]4(C)C3CC[C@@]21C)C(C)C` (stereo not given in full), the red/green cell ratio (normalised) is 1.07 (inactive). Under setting [1], this molecule displayed a normalised cell number of 1.13. Moreover, the normalised cell number under setting [2] was determined as 1.2.
For the molecule `N=c1ccn2c(n1)O[C@@H]1[C@@H](O)[C@H](CO)O[C@@H]12`, the red/green cell ratio (normalised) is 0.99 (inactive). Also, under setting [1], the normalised cell number was 0.27. Under setting [2], the normalised cell number is 0.27.
Turning to `C=C1OC(=O)[C@]2([C@H](C)C=CC(=O)[C@H]2O)[C@H]1O`, the red/green cell ratio (normalised) was 1.05 (inactive). The normalised cell number under setting [1] was 1.08. In addition, the normalised cell number under setting [2] came to 1.14.
On the same counts, the results for `COc1cc(O)c2c(c1C)C(C(C)=O)COC2=O` (stereo not given) are 0.88 (inactive), 0.32 and 0.28.
